Source: PubChem BioAssay
TROY signal inh: blocks TROY-dependent signaling in reporter cells; Q293 LMP1-TROYcd NF-kB luciferase reporter, 4 h; actives 0.98% (n = 360,000); inhibition, % at 10 µM;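 active = compounds whose plate-normalised and pattern-corrected inhibition of the luciferase reporter signal at the single screening dose is 50% or more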
TWEAK-Fn14 inh: TWEAK-Fn14 signaling inhibition | AID 1159606 | inhibition, % at 10 µM | TWEAK-stimulated Fn14 reporter cells, luciferase luminescence, 8 h | actives 2% (n = 360,000); in the data active = inhibition above about 50%
LGR2 antag: inhibitors of bursicon-induced Drosophila LGR2 receptor cAMP signaling. HEK293 LGR2, CRE-luciferase, bursicon-stimulated, 4 h. inhibition, % at 9.99 µM. actives 0.35% (n = 380,000). AID 720647;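 active = drop in luminescence signal, shown as inhibition above about 50% in the replicate tests, limit read from the data, passing the limit was not always enough; inconclusive = probably only some replicates passing the limit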;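 also: agonist challenge used bursicon conditioned medium at about half maximal strength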
PAX8 inh HTS: inhibitors of PAX8 transcriptional activity in RMG-I cells; RMG-I TPO-luciferase reporter, SteadyGlo, 24 h; inhibition, % at 12.6 µM; actives 1.2% (n = 360,000); AID 652154;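 active = mean replicate inhibition at least 60% with every replicate also reaching 60%; inconclusive = only one of the two criteria is met; inactive = mean below 60% and not all replicates reaching 60%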;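 also: luciferase light reporting Pax8 driven TPO promoter activity; plate controls were median of neutral control wells for no effect and mitoxantrone controls for full effect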
EBV LMP1 NFkB: reduces LMP1-driven NF-kappaB luciferase signal | actives 0.69% (n = 350,000) | AID 504558 | inhibition, % at 12.5 µM | LMP1-induced NF-kappaB luciferase reporter cells, luminescence; in the data active = inhibition above about 41%; inconclusive = no clear call, values can overlap the other calls;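 also: 0% = neutral control wells and 100% = reference inhibitor control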
EWS-Fli block: inhibitors of EWS/Fli oncoprotein transcriptional activity; inhibition, % at 12.6 µM; actives 0.67% (n = 350,000); A673 NR0B1-luciferase reporter, viability-normalised;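 active = mean inhibition of at least 50% after viability correction, with every replicate also passing that limit; inconclusive = mean reaches 50% but only one of two replicates passes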;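 also: firefly luciferase signal divided by Alamar Blue viability fluorescence both relative to DMSO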
The depositor's hits bear a star; u = inconclusive; x = no result shown. In the library only some 3.1% were active in any assay of this set; here they are far more common.

SMILES | TROY signal inh | TWEAK-Fn14 inh | LGR2 antag | PAX8 inh HTS | EBV LMP1 NFkB | EWS-Fli block
Cc1cc(/C=C2\SC(=S)N(Cc3ccco3)C2=O)c(C)n1-c1ccccc1 | 4 | 62* | 2 | -145 | 0 | x
O=C(Nc1ccc(OCC(F)(F)C(F)F)c(C(F)(F)F)c1)c1ccccc1O | 44 | 46 | x | 100* | 23 | x
NC(=O)NCC#Cc1ccc2c(c1)[C@]1(C(=O)N2)[C@H](c2ccccc2OCCO)N2[C@H](c3ccccc3)[C@H](c3ccccc3)OC(=O)[C@H]2[C@@H]1C(=O)N1CCCCCCC1 | x | x | x | 23 | x | 1
CC1(C(=O)NCc2ccccc2)Cc2c(-c3ccc(C(N)=O)cc3)ccnc2O1 (stereo not drawn) | -1 | 8 | -12 | -11 | x | 54*
C[C@@H]1CN([C@@H](C)CO)C(=O)Cc2cc(NS(=O)(=O)c3ccccc3)ccc2O[C@H]1CN(C)CC1CC1 | x | x | 10 | -2 | x | -3
COc1ccc2c3c([nH]c2c1)[C@@H](CO)N(C(=O)Nc1ccc(F)cc1)CC31CN(S(=O)(=O)c2ccc(C)cc2)C1 | x | x | 17 | 68* | x | 0
O=C(O)c1ccc(N=Nc2c(O)[nH]c3cc(Cl)ccc23)cc1 | -61 | 55* | -60 | -123 | -95 | -62
Cc1ccc2nc(-c3cccc(N)c3)[nH]c2c1 | 12 | 61* | x | -52 | 20 | x
CCOc1ccc(CNC(=O)C2CCCN(S(C)(=O)=O)C2)cc1OC (stereo not drawn) | -14 | 92* | -9 | x | 1 | x
COc1cc2ccccc2cc1C(=O)Nc1cc(C)ccn1 | -49 | -24 | -61 | -120 | -28 | -75
CC(C)C#Cc1cnc2c(c1)C(=O)N([C@@H](C)CO)C[C@H](C)[C@H](CN(C)C(=O)Nc1ccccc1F)O2 | x | x | 2 | x | x | -14
O=C(NC(=O)c1ccccc1)Nc1ccccn1 | 73* | 95* | 89* | 85* | 71* | x
O=C(Nc1ccncc1)Nc1cccc(Cl)c1Cl | -11 | 11 | -21 | -10 | 7 | x
CC1=CN2C(=N)/C(=C/c3ccc([N+](=O)[O-])o3)C(=O)N=C2S1 | -19 | 45 | u | 14 | -24 | 56*
COc1ccc(N(C(=O)c2cccnc2)S(=O)(=O)c2ccc3c4c(cccc24)C(=O)N3C)cc1 | 47 | 64* | 33 | 28 | 0 | x
O=C(c1cccs1)N1CCN(C(=O)c2cccs2)C1=S | 29 | 70* | u | 39 | 2 | -1
O=C(CN1CCCC1)Nc1ccc(-c2nc3cc(NC(=O)CN4CCCC4)ccc3o2)cc1 | 53* | -17 | x | x | -33 | x
CC(C)CNC(=O)[C@H]1N2C(=O)c3ccccc3C2SC1(C)C (stereo partly drawn) | -15 | -9 | -17 | -7 | -2 | -21
O=C(N/N=C/c1cccc([N+](=O)[O-])c1O)c1cccs1 | -44 | 45 | -1 | 16 | 2 | 69*
CCCCC(=O)Nc1cc(N(C)C)nc2ccccc12 | -9 | -3 | x | x | 1 | x
C[C@@H]1CN([C@@H](C)CO)C(=O)c2cc(NC(=O)Nc3ccc4c(c3)OCO4)ccc2O[C@@H](C)CCCCO[C@H]1CN(C)Cc1ccc(C(=O)O)cc1 | x | x | -18 | -5 | x | -8
OCCCNc1cc(-c2ccnc(Nc3cccc(Cl)c3)n2)ccn1 | 59* | 97* | 102* | 98* | 89* | -14
COc1ccc(-c2csc(NC(C)c3nc4cc(Cl)c(Cl)cc4n3CCCO)n2)cc1 (stereo not drawn) | 55* | 48 | -3 | 40 | -6 | -13
CC1=CN2C(=N)/C(=C/c3cn(CCCOc4ccccc4C)c4ccccc34)C(=O)N=C2S1 | -1 | 0 | -62 | -16 | -19 | x
C[C@@H]1CCCCO[C@@H](CN(C)CC2CCCCC2)[C@@H](C)CN([C@H](C)CO)C(=O)c2cc(NC(=O)Nc3ccccc3)ccc2O1 | x | x | 14 | -2 | x | 3
SMILES | TROY signal inh | TWEAK-Fn14 inh | LGR2 antag | PAX8 inh HTS | EBV LMP1 NFkB | EWS-Fli block
Cc1ccc(NC(=O)c2ccc3c(c2)OCCO3)cc1S(=O)(=O)Nc1cccc(Cl)c1 | 59* | 62* | -32 | 32 | 7 | -67
C[C@@H]1CN([C@H](C)CO)C(=O)c2cc(C#CC3CC3)cnc2O[C@H]1CN(C)C(=O)Nc1ccccc1 | x | x | 6 | x | x | 1
Cc1ccc(S(=O)(=O)N(C)C[C@@H]2OCCCC[C@H](C)Oc3ccc(NS(=O)(=O)c4cccs4)cc3C(=O)N([C@H](C)CO)C[C@@H]2C)cc1 | x | x | 0 | 67* | x | 0
O=C(/C=C/c1ccccc1)c1c[nH]c2ccccc12 | -70 | -4 | -41 | -12 | -30 | -118
Cc1ccc(C(=O)N/C(=C\c2ccccc2)C(=O)NCC2CCCO2)cc1 (stereo not drawn) | 1 | 13 | 14 | 6 | 2 | x
CC(=O)N1[C@H](C(=O)NCCCN(C)C)[C@@H](CO)[C@@H]2Cn3c(ccc(-c4cccc(F)c4)c3=O)[C@@H]21 | x | x | -5 | -15 | x | 6
COc1cc(NC(=S)NCCC(c2ccccc2)c2ccccc2)c(OC)cc1Cl | 53* | 30 | -10 | 19 | -7 | x
Cc1cc(NC(=O)CCS(=O)(=O)c2nc(-c3ccccc3)cc(C(F)(F)F)n2)no1 | 56* | 54* | x | x | -26 | x
COc1cc(CSc2nnnn2-c2ccc(C)cc2)cc(OC)c1OC | 54* | 48 | x | x | 27 | x
Cc1ccc(NC(=O)c2sc3ccccc3c2Cl)nc1 | 52* | 75* | -76 | x | 32 | 50
COc1ccc([Si](C)(C)[C@@H]2[C@@H](CCO)O[C@]3(C(=O)N(Cc4ccccc4)c4ccc(N5CCOC5=O)cc43)[C@H]2C)cc1 | x | x | x | 42 | x | 17
CC(=NNC(=S)Nc1ccccc1Cl)c1ccccn1 | -3 | 4 | 7 | 71* | 57* | 14
COc1ccc(NC(=O)O[C@H]2[C@H](OC(=O)Nc3ccccc3)[C@H](OC(=O)Nc3ccccc3)[C@@H](OC)O[C@@H]2CO)cc1 | x | x | x | -16 | x | -1
C[C@H]1CN([C@@H](C)CO)C(=O)c2cc(C#CC3CC3)cnc2O[C@H]1CN(C)C(=O)c1ccc(F)cc1 | x | x | 4 | x | x | 2
CCCOC(=O)c1ccc(NC(=O)/C=C/c2cccs2)cc1 | 56* | 32 | -42 | -72 | -3 | x
Cc1ccccc1/C=N/Nc1nc2ccccc2[nH]1 | -29 | 7 | -59 | -129 | -16 | -123
Cc1cccc(S(=O)(=O)N(C)C[C@H]2OCc3cn(nn3)CCCC(=O)N([C@@H](C)CO)C[C@H]2C)c1 | x | x | -8 | x | x | -8
COc1ccc(S(=O)(=O)N(C)C[C@H]2Oc3cc(C#CC4CCCC4)ccc3S(=O)(=O)N([C@@H](C)CO)C[C@H]2C)cc1 | x | x | 5 | -2 | x | 17
Cc1ccc(NC(=O)C2CC(=O)N(c3ccc4c(c3)OCCO4)C2)cc1S(=O)(=O)N(C)C (stereo not drawn) | 21 | 8 | 13 | x | 1 | 4
COc1ccc(Nc2ncc(C(=O)N3CCN(Cc4ccccc4)CC3)c3ccccc23)cc1 | 21 | 96* | x | 14 | 7 | x
CS(=O)(=O)N1CCCC(C(=O)NCCc2ccccc2)C1 (stereo not drawn) | 35 | 69* | x | x | 1 | x
CN1c2ccc(-c3cccc(C#N)c3)cc2[C@@H]2[C@@H](CCN2C(=O)C2CC2)[C@@H]1CO | x | x | -5 | x | x | -81
